High-throughput results deposited in PubChem by National Center for Advancing Translational Sciences (NCATS).
In the library only some 9.4% were active in any assay of this set; here they are far more common.
ELG1 repair inh: qHTS screen for small molecules that inhibit ELG1-dependent DNA repair in human embryonic kidney (HEK293T) cells expressing luciferase-tagged ELG1; HEK293T ELG1-luciferase reporter, luminescence, 16 h; DNA damage induced by 5-fluorouridine; 2.3% of 330,000 active; Potency, µM (titrated, usually from 46.1 µM), without a hit: at the top dose activity change, negative = inhibition, most hits filed as inhibitors; further: on the % scale 0 is the no-effect control and ±100 the full control effect; nearly all actives have a fitted effect of over 55% in size
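Step one: seed 2,000 cells per well. Step two: pin-transfer compound or DMSO alongside 5-fluorouridine. Step three: incubate 16 hr, 37 °C, 5% CO2. Step four: add ONE-Glo, wait 30 min, read luminescence.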
NPC1 prom act: qHTS Assay for NPC1 Promoter Activators | Huh7 NPC1 promoter luciferase reporter, 24 h | Potency, µM (titrated, usually from 9.22 µM), for the others: top-dose activation, most hits filed as activators | 2.4% of 320,000 active; further: % of control where 0% means no effect; nearly all actives have a fitted effect of over 60% in size
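Luminescence from an NPC1 promoter-driven luciferase reporter in stably transfected Huh7 cells was measured after 24 h compound treatment at 37 °C, followed by 10 min ambient incubation with luciferase detection reagent.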
Rab9 promoter act: qHTS Assay for Rab9 Promoter Activators; 2.8% of 320,000 active; AID 485297, 2010; Huh7 Rab9 promoter-luciferase reporter, luminescence, 24 h; Potency, µM (series often up to 9.22 µM), without a hit: at the top dose activation, negative = inhibition, actives largely listed as activators; further: % of control where 0% means no effect; nearly all actives have a fitted effect of over 60% in size
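Cell-based reporter: Huh7 stable for Rab9 promoter-driven luciferase, plated in reduced-serum medium with 10% FBS at 1500 cells/well, compound-treated 24 h at 37 °C, luminescence read after 10 min reagent.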
FLuc counter: qHTS profiling assay for firefly luciferase inhibitor/activator using purifed enzyme and Km concentrations of substrates (counterscreen for miR-21 project). purified FLuc, Km substrates, luminescence inhibition. Potency, µM (titrated, usually from 57.5 µM), for the others: top-dose activity change, negative = inhibition, most hits filed as inhibitors. 6.9% of 360,000 active. AID 588342, 2011;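 further: plate controls were vehicle for no effect and reference inhibitor for full effect; nearly all actives have a fitted effect of over 55% in size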
Target sequence (P08659 whole entry, looked up): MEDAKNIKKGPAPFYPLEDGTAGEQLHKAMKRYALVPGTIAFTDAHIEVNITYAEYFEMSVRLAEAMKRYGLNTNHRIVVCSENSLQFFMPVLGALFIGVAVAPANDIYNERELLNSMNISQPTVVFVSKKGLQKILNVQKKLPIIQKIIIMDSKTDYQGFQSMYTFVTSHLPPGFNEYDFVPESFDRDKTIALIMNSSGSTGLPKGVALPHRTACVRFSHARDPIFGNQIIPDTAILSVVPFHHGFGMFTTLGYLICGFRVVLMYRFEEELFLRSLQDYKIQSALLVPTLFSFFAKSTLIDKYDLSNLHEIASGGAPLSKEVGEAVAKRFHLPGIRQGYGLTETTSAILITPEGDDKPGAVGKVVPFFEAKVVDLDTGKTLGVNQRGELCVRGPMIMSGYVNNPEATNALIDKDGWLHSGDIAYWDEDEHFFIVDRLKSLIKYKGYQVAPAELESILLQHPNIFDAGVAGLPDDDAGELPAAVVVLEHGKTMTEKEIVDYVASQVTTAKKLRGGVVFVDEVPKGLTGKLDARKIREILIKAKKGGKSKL
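Purified P. pyralis luciferase (10nM final) with 10uM D-luciferin and 10uM ATP (Km levels) in 50mM Tris acetate pH 7.5, 10mM Mg acetate, 0.01% Tween-20, 0.05% BSA; qHTS 6-point titration, ~60 µM downward; luminescence read.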
SMN2 splice enh: qHTS Assay for Enhancers of SMN2 Splice Variant Expression | HEK293 SMN2-luciferase splicing reporter, luminescence, 30-36 h | Potency, µM (top dose mostly 46.1 µM), for inactives: at the top dose activity change, positive = activation, hits mostly activators | 2.8% of 210,000 active | AID 1458, 2008; further: % of control where 0% means no effect; nearly all actives have a fitted effect of over 55% in size
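qHTS luciferase splicing reporter: luminescence rises when SMN2 exon 7 is included in transfected HEK293 cells. Compound exposure lasted 30-36 h at 37C, with 4.5 mM final sodium butyrate as control, followed by a ONE-Glo read.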
ELG1 genotox: qHTS screen for small molecules that induce genotoxicity in human embryonic kidney (HEK293T) cells expressing luciferase-tagged ELG1 | HEK293T ELG1-luciferase reporter, luminescence, 16 h | AID 504466, 2011 | 1.3% of 330,000 active | Potency, µM (top dose mostly 46 µM), for the others: at the top dose activity change, positive = activation, hits mostly activators; further: % of control where 0% means no effect; nearly all actives have a fitted effect of over 60% in size
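Luminescence read-out: rising ELG1-luciferase signal, reflecting elevated ELG1 protein under genetic stress, flags genotoxic compounds. Cells were treated for 16 hr at 37 °C before ONE-Glo detection.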
The depositor's hits bear a star; ? = inconclusive; · = not tested or not shown; [ ] = dose if it differs, or a comment. The call rests on the fitted dose curve; in most records, active means well fitted curve in the direction sought with a large enough effect; inconclusive means small, poorly fitted or top-dose-only effect, or another doubt; inactive means no such curve, though single readings can be large; an effect the other way counts as inactive or inconclusive. Potency means the concentration at half of the fitted maximal effect.

SMILES | ELG1 repair inh | NPC1 prom act | Rab9 promoter act | FLuc counter | SMN2 splice enh | ELG1 genotox
O=C(NCc1ccccc1)C(c1ccccc1)N(Cc1ccc2c(c1)OCO2)C(=O)Cc1cccs1 (centres undefined) | 16µM* | -2% | -2% | -11% | -17% | -11%
Cc1[nH]c2ccccc2c1C(=O)/C=C/c1ccccc1Cl | ? | 3.2µM* | 3.2µM* | 8.5µM* | 11µM* | ?
CCCCC/C=C\C/C=C\CCCCCCCC(=O)NCC(=O)O | · | · | · | · | 6% | ·
Cc1ccc(C2=Nc3ccccc3N(CC(=O)NCc3ccc(Cl)cc3)C(=O)C2)cc1C | · | · | · | -11% | · | ·
CCc1ccc(CNC(=O)CN2C(=O)CSc3c2c(C)nn3-c2ccccc2)cc1 | · | · | · | -4% | · | ·
CNS(=O)(=O)c1cccc(C(=O)OCc2cc(=O)oc3c(C)c(O)ccc23)c1 | 23µM* | -7% | 1% | -8% | · | -21%
CCn1cc(C(=O)N(C)c2ccc(OC)cc2OC)c2cc(OC)c(OC)cc2c1=O | 15µM* | -5% | -9% | 2% | · | 0%
COc1ccc(NC(=S)c2ccc(N(C)C)cc2)cc1 | ? | 4µM* | 1.3µM* | 2.1µM* | 11µM* | ?
COc1ccc(OCC(=O)N2CCN(C(=O)c3ccc(OC)cc3)CC2)cc1 | · | · | · | -8% | -7% | ·
O=C(NC1CCCCC1)c1cc(-c2ccc(Cl)cc2)on1 | ? | 30% | 26% | 3% | · | 8%
O=C(CCCCCCN1C(=O)c2ccccc2C1=O)Nc1nccs1 | 16µM* | -3% | 2% | 3% | -44% | -3%
COc1cccc(CNn2cnnc2)c1O | 0% | 0% | -7% | 1% | · | 3%
C=CCn1c(SCC(=O)Nc2nccs2)nnc1-c1ccco1 | 14% | -2% | 0% | 5% | -7% | 0%
Cc1ccc(Nc2ncnc3nc[nH]c23)cc1Cl | ? | 3.5µM* | 3.2µM* | ? | ? | 5.8µM*
COC(=O)c1ccc(C)c(NC(=O)Cc2coc3cc(OC)ccc23)c1 | ? | 0% | 2% | 1% | -3% | 0%
Clc1cccc(-c2csc(-c3nc(-c4ccc(Br)s4)cs3)n2)c1 | · | · | · | -1% | 0% | ·
O=C(/C=C/c1ccccc1)Nc1ccc(CN2CCOCC2)cc1 | ? | 18% | ? | 12µM* | 29% | 17%
CCOc1ccc(C(=O)Nc2ccc(N3CCCC3)cc2)cc1 | ? | 0% | 0% | ? | -7% | 4%
N/C(=N\N=C\c1ccc(O)cc1)c1nonc1N | ? | 3.2µM* | 3.5µM* | 11µM* | 16µM* | ?
O=C(Cc1cccc2ccccc12)Nc1cccnc1 | -4% | -3% | -4% | 4% | -16% | 9%
Cc1c(C(=O)Nc2cccc(C(F)(F)F)c2)oc2ccc3c(c12)C(=O)CC(C)(C)O3 | · | · | · | 3.4µM* | · | ·
O=C(CSc1nnc(Nc2ccccc2)s1)Nc1ccc(S(=O)(=O)N2CCOCC2)cc1 | ? | 0% | 2% | 11µM* | -23% | -4%
COC(=O)c1ccc(COc2ccc(Cl)cc2)o1 | ? | 16% | 20% | ? | · | 8%
CCCCc1ccc(Nc2ncnc3nc[nH]c23)cc1 | ? | ? | ? | 11µM* | 5% | 8.2µM*
COc1ccccc1NCC(=O)N/N=C/C=C/c1ccccc1 | 11% | 0% | 0% | 27µM* | 17% | 2%
CCN(CC)CCNc1ncnc2c1[nH]c1ccc(OC)cc12 | -5% | 0% | -10% | 8% | -15% | -1%
C[C@@H]1CN([C@H](C)CO)C(=O)c2cc(NC(=O)Nc3ccc(C(F)(F)F)cc3)ccc2O[C@H]1CN(C)S(=O)(=O)c1ccc(Cl)cc1 | ? | · | · | · | · | -8%
